This is an account of results in ChEMBL document CHEMBL3988442, “University of Dundee, Small-Polar-MMV Screening Library” (2021).

For part of these data: Potency and affinity values are given separately.

What all share (set-up): scale not given: direction of the effect not stated beside the values
In assay [1] the target is Protein translocase subunit SecA (Escherichia coli (strain K12)) (UniProt P10408). Kind of assay: Assay to Identify E. coli SecA ATPase Inhibitors. The class given is functional. The note with it: 30 µM.
Assay [2] addresses T1, Ubiquitin-activating enzyme e1, putative (Leishmania donovani (strain BPK282A1)) (UniProt E9BSI1).
T1 sequence (whole entry): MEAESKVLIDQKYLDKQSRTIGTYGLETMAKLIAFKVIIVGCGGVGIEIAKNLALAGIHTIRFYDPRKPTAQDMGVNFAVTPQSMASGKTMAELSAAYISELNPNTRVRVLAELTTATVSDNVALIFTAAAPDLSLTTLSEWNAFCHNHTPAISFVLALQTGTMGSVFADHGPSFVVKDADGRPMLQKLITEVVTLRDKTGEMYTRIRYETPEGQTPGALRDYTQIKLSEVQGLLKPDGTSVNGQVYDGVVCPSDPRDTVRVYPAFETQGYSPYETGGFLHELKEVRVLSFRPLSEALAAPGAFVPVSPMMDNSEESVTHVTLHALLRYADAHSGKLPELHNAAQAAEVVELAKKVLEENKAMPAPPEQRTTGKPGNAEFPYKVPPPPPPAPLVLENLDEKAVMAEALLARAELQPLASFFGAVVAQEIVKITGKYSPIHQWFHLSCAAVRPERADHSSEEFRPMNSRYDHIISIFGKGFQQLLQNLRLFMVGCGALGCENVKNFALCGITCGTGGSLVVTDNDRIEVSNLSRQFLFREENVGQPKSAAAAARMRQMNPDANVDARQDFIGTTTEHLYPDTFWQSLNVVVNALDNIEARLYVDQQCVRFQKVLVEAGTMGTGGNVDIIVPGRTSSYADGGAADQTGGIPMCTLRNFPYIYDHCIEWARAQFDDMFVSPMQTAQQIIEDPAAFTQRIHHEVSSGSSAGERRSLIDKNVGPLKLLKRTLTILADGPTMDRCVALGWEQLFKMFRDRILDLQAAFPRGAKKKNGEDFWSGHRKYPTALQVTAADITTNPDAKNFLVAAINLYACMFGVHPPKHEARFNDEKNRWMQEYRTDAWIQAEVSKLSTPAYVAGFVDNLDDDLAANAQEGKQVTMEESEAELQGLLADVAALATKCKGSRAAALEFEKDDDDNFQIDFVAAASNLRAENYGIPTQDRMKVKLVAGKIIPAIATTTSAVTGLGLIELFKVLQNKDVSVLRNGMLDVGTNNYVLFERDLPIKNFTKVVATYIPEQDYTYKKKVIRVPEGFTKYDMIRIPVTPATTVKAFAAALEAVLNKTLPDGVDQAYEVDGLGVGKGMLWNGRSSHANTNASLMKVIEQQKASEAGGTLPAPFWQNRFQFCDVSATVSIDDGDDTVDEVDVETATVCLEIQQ
Kind of assay: Leishmania donovani Ubiquitin Activating Enzyme (LdE1). It is filed as functional. The note with it: 30 µM.

For assay [3], the target named is AMP-activated protein kinase, AMPK (Homo sapiens) (UniProt P54646+O43741+P54619+Q9UGJ0+Q9Y478+Q13131+Q9UGI9). Put plainly: AMP-dependent Kinase enzyme assay. An in vitro enzyme assay that detects ADP turnover that is directly proportional to AMPK activity. This uses naive AMPK that is activated during the assay with MK-8722. The class given is functional. The settings on record: 30 µM.

Assay [4] concerns the target Sialic acid-binding Ig-like lectin 9 (Homo sapiens) (UniProt Q9Y336). Put plainly: Hs-Siglec9 ALPHAscreen SOP 20170721. The note with it: 10 µM.
The test system of assay [5] is Trypanosoma cruzi. Put plainly: Trypanosoma cruzi phosphomannomutase and mannose-1-phosphate guanylyltransferase assay. It is filed as functional. The note with it: 10 µM.
In assay [6] the target is T2, Arginase-2, mitochondrial (Homo sapiens) (UniProt P78540).
T2 sequence (whole entry): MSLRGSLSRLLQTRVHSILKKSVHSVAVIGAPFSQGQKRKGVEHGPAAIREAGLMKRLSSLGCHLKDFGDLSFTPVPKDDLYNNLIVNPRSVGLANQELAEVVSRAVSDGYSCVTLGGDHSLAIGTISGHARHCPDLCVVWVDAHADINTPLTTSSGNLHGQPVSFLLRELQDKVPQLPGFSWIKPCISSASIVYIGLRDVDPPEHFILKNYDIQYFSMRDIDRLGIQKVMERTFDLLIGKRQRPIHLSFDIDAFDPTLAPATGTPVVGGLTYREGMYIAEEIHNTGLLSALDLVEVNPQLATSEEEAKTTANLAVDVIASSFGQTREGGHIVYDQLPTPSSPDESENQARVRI
Put plainly: in vitro enzyme assay to detect the production of urea directly proportional to the activity of Arginase II. Note: in the data most compounds retested in dose-response had high values. The class given is functional. The settings on record: 33.3 µM.

For assay [7], the target named is T3, Proteasome subunit beta (Trypanosoma cruzi) (UniProt O96673).
T3 sequence (whole entry): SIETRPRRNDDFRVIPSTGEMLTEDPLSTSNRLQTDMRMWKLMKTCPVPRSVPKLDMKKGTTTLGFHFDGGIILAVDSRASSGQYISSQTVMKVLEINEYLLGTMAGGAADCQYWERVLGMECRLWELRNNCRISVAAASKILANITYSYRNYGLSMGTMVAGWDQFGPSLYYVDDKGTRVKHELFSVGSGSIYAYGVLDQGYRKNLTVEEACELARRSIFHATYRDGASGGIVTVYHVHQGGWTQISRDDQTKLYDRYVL
Put plainly: Trypanosoma cruzi proteasome chymotrypsin-like activity (TcProtChymo) assay. Note: in the data most compounds retested in dose-response had high values. The class given is functional. The settings on record: 9.37 µM.

The species entered for assay [8] is Homo sapiens. Put plainly: To identify inhibition of the IFN signalling (Jak-Stat) pathway via expression of an eGFP reporter gene under the control of an IFN-stimulated response element (ISRE) containing MxA promoter. The settings on record: 30 µM. The class given is functional.
The target in assay [9] is T4, Tyrosyl-tRNA synthetase, putative (Trypanosoma cruzi (strain CL Brener)) (UniProt Q4DSP6).
T4 sequence (whole entry): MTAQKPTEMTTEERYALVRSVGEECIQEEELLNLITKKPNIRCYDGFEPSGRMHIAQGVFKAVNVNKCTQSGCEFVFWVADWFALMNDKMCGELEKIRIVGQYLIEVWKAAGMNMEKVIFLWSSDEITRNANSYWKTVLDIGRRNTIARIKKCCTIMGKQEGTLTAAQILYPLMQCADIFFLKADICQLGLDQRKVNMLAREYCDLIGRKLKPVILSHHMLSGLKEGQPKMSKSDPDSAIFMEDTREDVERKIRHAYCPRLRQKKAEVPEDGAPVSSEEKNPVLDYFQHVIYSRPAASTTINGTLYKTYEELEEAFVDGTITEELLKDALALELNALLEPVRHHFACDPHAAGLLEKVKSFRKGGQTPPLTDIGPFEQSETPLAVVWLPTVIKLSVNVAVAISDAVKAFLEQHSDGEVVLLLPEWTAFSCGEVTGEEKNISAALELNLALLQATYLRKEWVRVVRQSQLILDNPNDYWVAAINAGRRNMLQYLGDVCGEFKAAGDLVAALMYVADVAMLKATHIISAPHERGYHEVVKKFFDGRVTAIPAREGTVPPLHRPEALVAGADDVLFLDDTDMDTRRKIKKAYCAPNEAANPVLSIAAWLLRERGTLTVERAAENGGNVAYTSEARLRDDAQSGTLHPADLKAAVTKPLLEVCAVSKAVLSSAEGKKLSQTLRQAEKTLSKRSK
Kind of assay: Trypanosoma cruzi tyrosyl tRNA synthetase (TcYRS) _High Tyrosine SOP. Note: in the data most compounds retested in dose-response had high values. It is filed as functional. The settings on record: 30 µM.

The target of assay [10] is T4, Tyrosyl-tRNA synthetase, putative (Trypanosoma cruzi (strain CL Brener)). Put plainly: Trypanosoma cruzi tyrosyl tRNA synthetase (TcYRS) SOP. The class given is functional. The settings on record: 30 µM.
Assay [11] concerns the target Chromo domain-containing protein 1 (Saccharomyces cerevisiae (strain ATCC 204508 / S288c) (Baker's yeast)) (UniProt P32657). Kind of assay: ScCHD-1 Enzyme Inhibition Assay. Note: in the data most compounds retested in dose-response had high values. It is filed as functional. The note with it: 30 µM.

Sequence of Chromo domain-containing protein 1 (Saccharomyces cerevisiae (strain ATCC 204508 / S288c) (Baker's yeast)) (P32657 whole entry, the tested form may be a part): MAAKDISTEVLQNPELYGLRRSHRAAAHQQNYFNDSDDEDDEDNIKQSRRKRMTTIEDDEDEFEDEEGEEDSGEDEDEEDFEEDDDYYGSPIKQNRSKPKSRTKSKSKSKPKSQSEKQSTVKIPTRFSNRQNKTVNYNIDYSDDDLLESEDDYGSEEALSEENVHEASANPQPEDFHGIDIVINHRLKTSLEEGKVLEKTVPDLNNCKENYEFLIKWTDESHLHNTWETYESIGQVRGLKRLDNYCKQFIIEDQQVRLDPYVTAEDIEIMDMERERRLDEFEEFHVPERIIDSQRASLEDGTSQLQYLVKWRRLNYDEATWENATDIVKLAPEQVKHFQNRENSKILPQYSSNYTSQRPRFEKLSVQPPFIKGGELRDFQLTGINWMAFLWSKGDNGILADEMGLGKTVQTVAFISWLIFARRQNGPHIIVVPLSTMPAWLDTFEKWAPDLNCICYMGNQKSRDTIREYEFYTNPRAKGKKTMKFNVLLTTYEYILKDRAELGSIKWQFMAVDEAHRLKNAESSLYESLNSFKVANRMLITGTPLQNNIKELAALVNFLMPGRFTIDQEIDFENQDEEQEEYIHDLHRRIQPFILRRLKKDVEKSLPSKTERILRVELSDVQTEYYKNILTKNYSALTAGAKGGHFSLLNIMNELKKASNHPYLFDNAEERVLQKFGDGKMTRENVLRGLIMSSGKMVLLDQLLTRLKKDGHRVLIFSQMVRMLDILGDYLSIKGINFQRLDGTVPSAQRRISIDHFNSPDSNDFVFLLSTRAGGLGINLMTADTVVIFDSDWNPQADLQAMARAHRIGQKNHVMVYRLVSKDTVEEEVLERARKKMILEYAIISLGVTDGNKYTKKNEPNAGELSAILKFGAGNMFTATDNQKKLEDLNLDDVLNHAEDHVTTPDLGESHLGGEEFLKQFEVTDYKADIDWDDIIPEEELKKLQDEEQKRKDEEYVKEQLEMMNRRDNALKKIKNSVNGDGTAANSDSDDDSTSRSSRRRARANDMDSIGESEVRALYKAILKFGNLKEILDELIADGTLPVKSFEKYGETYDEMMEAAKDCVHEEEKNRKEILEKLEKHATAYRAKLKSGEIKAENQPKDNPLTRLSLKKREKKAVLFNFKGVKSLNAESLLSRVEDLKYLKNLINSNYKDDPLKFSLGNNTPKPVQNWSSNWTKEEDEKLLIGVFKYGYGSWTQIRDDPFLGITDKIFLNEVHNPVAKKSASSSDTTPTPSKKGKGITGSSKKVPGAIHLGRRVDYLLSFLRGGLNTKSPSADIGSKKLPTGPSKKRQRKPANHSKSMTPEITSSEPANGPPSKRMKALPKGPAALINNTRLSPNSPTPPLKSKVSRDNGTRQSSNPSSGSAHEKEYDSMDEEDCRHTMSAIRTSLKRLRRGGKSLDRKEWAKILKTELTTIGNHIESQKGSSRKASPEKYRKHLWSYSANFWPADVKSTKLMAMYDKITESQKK
Sequence of Protein translocase subunit SecA (Escherichia coli (strain K12)) (P10408 whole entry): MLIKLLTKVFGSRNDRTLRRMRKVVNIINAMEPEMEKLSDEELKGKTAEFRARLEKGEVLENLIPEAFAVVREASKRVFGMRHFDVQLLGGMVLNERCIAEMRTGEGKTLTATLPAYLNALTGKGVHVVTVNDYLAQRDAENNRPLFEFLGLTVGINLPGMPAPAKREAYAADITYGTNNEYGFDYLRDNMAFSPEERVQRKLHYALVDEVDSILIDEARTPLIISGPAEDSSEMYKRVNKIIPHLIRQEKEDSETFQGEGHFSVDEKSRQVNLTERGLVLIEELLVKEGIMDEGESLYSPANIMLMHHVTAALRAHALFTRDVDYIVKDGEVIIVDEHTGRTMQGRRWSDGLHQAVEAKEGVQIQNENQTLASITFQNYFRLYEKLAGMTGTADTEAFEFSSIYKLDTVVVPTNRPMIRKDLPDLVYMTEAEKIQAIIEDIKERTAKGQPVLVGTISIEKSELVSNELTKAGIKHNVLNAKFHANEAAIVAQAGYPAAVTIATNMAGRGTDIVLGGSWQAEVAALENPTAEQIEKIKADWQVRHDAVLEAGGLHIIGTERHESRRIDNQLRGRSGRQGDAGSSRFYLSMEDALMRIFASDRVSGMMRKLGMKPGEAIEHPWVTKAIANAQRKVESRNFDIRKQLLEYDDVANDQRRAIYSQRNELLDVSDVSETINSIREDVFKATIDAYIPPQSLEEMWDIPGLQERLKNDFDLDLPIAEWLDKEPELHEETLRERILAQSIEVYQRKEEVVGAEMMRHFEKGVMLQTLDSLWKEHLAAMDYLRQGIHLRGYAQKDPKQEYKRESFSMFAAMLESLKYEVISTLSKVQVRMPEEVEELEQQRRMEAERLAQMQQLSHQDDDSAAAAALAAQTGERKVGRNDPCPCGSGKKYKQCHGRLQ
Sequence of Sialic acid-binding Ig-like lectin 9 (Homo sapiens) (Q9Y336 whole entry): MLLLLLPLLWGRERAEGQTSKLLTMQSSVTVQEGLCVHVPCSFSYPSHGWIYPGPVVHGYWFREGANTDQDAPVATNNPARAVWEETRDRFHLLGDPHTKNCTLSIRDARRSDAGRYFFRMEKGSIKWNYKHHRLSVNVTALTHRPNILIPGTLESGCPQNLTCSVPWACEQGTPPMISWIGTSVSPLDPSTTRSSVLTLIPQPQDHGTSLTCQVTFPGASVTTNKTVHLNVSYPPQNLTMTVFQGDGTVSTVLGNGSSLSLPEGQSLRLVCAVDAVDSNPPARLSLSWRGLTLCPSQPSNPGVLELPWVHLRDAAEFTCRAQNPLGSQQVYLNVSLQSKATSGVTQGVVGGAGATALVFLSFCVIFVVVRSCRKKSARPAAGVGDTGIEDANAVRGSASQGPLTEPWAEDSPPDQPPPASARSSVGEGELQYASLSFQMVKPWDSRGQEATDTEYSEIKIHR

Take `Cc1nn(C)cc1C(=O)Nc1cccc(CN2CCC(CO)CC2)c1`: the Percent Effect in assay [1] was -3.16%; in assay [2], 18.4%; in assay [3], -4.72%; in assay [4], -21.7%; in assay [5] it was 3.41%; in assay [6], 26%. Further, the Percent Effect is 8.53% in assay [7]; 28.8% in [8]; 1.06% in [9]; 15.6% in [10]; -7.09% in assay [11].

Regarding `CCc1ccc(CN2CCCC(CO)(CCOC)C2)cc1` (centres undefined), the Percent Effect in [1] is -2.06%; in [2] it was -5.41%; in assay [3], -3.48%; in assay [4] it was -7.57%; in assay [5] it was -4.79%; in assay [6] it was -6.7%. For the same molecule, the Percent Effect is -0.258% in [7]; -5.11% in assay [8]; -1.07% in assay [9]; 1.24% in assay [10]; 1.15% in assay [11].

`Cc1ccsc1CNc1cc(N2CCCC2CO)ncn1` (centres undefined): the Percent Effect in [1] was -9.04%; in assay [2], 11.4%; in [3], -19.2%; in [4] it was 6.66%; in assay [5], 1.33%; in [6], -1.07%. The Percent Effect in assay [7] is 8.23%; in assay [8] it was 12.1%; in assay [9] it was 0%; in assay [10], 17.7%; in [11] it was -31%.

In the case of `CN(Cc1cnn(C)c1)C(=O)NCc1nnc2n1CCC2`, the Percent Effect in [1] was -4.33%; in assay [2] it was 10.1%; in [3], 2.17%; in assay [4], 6.31%; in assay [5], 4.06%; in assay [6], 1.52%. In addition, the Percent Effect in assay [7] is -0.901%; in [8], 3.9%; in assay [9], 5.42%; in assay [10], 8.86%; in assay [11] it was -6.73%.

Consider `CN(C)c1nccc(N2CCO[C@H]3CN(CC4CCOCC4)C[C@H]32)n1`, for which the Percent Effect in [1] is 1.86%; in [2], 11%; in assay [3] it was -5.46%; in [4], 12.4%; in assay [5], 4.37%; in assay [6], -3.59%. In addition, the Percent Effect in [7] is 10.5%; in assay [8] it was 30.6%; in [9], 4.17%; in assay [10], 18.5%; in assay [11], -7.93%.

For the molecule `Cc1cn(-c2ccccc2)nc1NS(=O)(=O)c1cccc(C(=O)O)c1`, the Percent Effect in [1] was -4.24%; in [2], 0%; in [3], 9.15%; in [4], -6.49%; in assay [5], -9.01%; in assay [6], 5%. The Percent Effect in assay [7] is 14.4%; in assay [8] it was 10.4%; in assay [9], -5.38%; in [10] it was -5%; in [11] it was -7.14%.

With `Cc1nc(CN2CCOC(CN(C)c3cccnn3)C2)cs1` (centres undefined), the Percent Effect in assay [1] was 0.938%; in assay [2], 0%; in assay [3] it was -2.69%; in assay [4], -0.951%; in assay [5] it was 4.8%; in assay [6], 1.47%. In addition, the Percent Effect is 5.74% in assay [7]; 10.8% in assay [8]; 2.86% in assay [9]; 2.35% in assay [10]; 0.286% in assay [11].

For `CCc1noc(C(C)N2CCC(NC(=O)c3ccc(C)s3)CC2)n1` (centres undefined), the Percent Effect in assay [1] is -3.18%; in assay [2], 7.79%; in assay [3], 2.15%; in assay [4] it was 19.9%; in assay [5], 2.65%; in assay [6] it was 2.76%. The Percent Effect in assay [7] is 12.3%; in assay [8], 17.6%; in assay [9] it was 4.3%; in [10], 11.1%; in assay [11], -0.98%.

With `Cc1ccccc1CC1(CO)CCCN(c2ncccc2C#N)C1` (centres undefined), the Percent Effect is -2.63% in [1]; 0% in [2]; 3.1% in [3]; 0.621% in assay [4]; -5.21% in assay [5]; 1.43% in assay [6]. Moreover, the Percent Effect in [7] is 17.1%; in assay [8], 27.8%; in assay [9], 3.7%; in assay [10], 7.32%; in [11] it was -1.78%.
